According to the supplement of paper PMC10811239:

The compounds below were run on LEGO organoid PT (PTEN-/-; TP53-/-) (assay: bioluminescence (viable cell) signal fold change after vs before treatment, normalised to DMSO (ratio); higher = more tumour cell growth / less inhibition). Settings: 10 µM; treatment time 6 days.
Method: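 Luc2-labelled iPSC-derived glioblastoma-like organoids (LEGOs, genotypes PT = PTEN-/-;TP53-/-, PTCC = plus CDKN2A/B-/-, PTN = plus NF1-/-) were treated with 10 uM drug for 6 days (applied every other day) at 37 C. Bioluminescence imaging was done before treatment and 2 days after the last dose. BLI signals were normalised to the DMSO control on the same day and then to the pre-treatment signal (N=3).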

Row | SMILES | bioluminescence
1 | Cl.NCC(=O)CCC(=O)O [5-Aminolevulinic acid hydrochloride] | 1.09
2 | CC(=O)N[C@@H](CS)C(=O)O [Acetylcysteine] | 1.23
3 | C[N+](C)(C)CCO.[Cl-] [Choline chloride] | 1.48
4 | CN(C)CCOC(C)(c1ccccc1)c1ccccn1.O=C(O)CCC(=O)O (stereo not given) [Doxylamine succinate] | 0.83
5 | CCc1c(C)[nH]c2c1C(=O)C(CN1CCOCC1)CC2.Cl (stereo not given) [Molindone hydrochloride] | 0.607
6 | Cc1cc(C)nc(NS(=O)(=O)c2ccc(N)cc2)n1 [Sulfamethazine] | 0.814
7 | C#CCN[C@@H]1CCc2ccccc21.CS(=O)(=O)O [Rasagiline Mesylate] | 0.604
8 | Cl.Cc1ccsc1\C(=C\CCN1CCC[C@H](C1)C(O)=O)c1sccc1C [Tiagabine hydrochloride] | 1.04
9 | Cl.CNCC\C=C1\c2ccccc2CCc2ccccc12 [Nortriptyline hydrochloride] | 0.795
10 | Nc1nc(NC2CC2)c2ncn([C@H]3C=C[C@@H](CO)C3)c2n1 [Abacavir] | 1.2
11 | CCc1cc(/C(C)=N/OCc2ccc(C3CCCCC3)c(C(F)(F)F)c2)ccc1CN1CC(C(=O)O)C1 [Siponimod] | 0.646
12 | NC(=O)N1c2ccccc2CC(=O)c2ccccc21 [Oxcarbazepine] | 0.572
13 | COCCOC(=O)C1=C(C)NC(C)=C(C(=O)OC(C)C)C1c1cccc([N+](=O)[O-])c1 (stereo not given) [Nimodipine] | 1.49
14 | CC(C)(C)c1cc(C(C)(C)C)c(NC(=O)c2c[nH]c3ccccc3c2=O)cc1O [Ivacaftor] | 0.378
15 | Nc1nnc(-c2cccc(Cl)c2Cl)c(N)n1 [Lamotrigine] | 0.852
16 | CCc1c2c(nc3ccc(OC(=O)N4CCC(N5CCCCC5)CC4)cc13)-c1cc3c(c(=O)n1C2)COC(=O)[C@]3(O)CC [Irinotecan] | 2.7
17 | O=C(O)Cc1ccccc1Nc1c(Cl)cccc1Cl [Diclofenac] | 1.11
18 | CCC1=CC2CN(C1)Cc1c([nH]c3ccccc13)[C@](C(=O)OC)(c1cc3c(cc1OC)N(C)[C@H]1[C@@](O)(C(=O)OC)[C@H](OC(C)=O)[C@]4(CC)C=CCN5CC[C@]31[C@@H]54)C2.O=C(O)[C@H](O)[C@@H](O)C(=O)O.O=C(O)[C@H](O)[C@@H](O)C(=O)O (stereo not given in full) [Vinorelbine ditartrate] | 0.558
19 | C[C@@H](O[C@H]1OCCN(Cc2nc(=O)[nH][nH]2)[C@H]1c1ccc(F)cc1)c1cc(C(F)(F)F)cc(C(F)(F)F)c1 [Aprepitant] | 0.86
20 | CO[C@@H]1[C@H](N(C)C(=O)c2ccccc2)C[C@H]2O[C@]1(C)n1c3ccccc3c3c4c(c5c6ccccc6n2c5c31)C(=O)NC4 [Midostaurin] | 0.527

Row | SMILES | bioluminescence
21 | O.O.O.O.[Li][O]C(=O)CC(O)(CC(=O)[O][Li])C(=O)[O][Li] [Lithium citrate tetrahydrate] | 1.01
22 | CC(C)NCC(O)COc1cccc2ccccc12.Cl (stereo not given) [Propranolol hydrochloride] | 1.03
23 | Cc1c(C)c2c(c(C)c1O)CC[C@@](C)(CCC[C@H](C)CCC[C@H](C)CCCC(C)C)O2 [α-Vitamin E] | 1.31
24 | CS(=O)(=O)c1cccc(C[C@H](NC(=O)c2c(Cl)cc3c(c2Cl)CCN(C(=O)c2ccc4ccoc4c2)C3)C(=O)O)c1 [Lifitegrast] | 1.49
25 | C#Cc1cccc(Nc2ncnc3cc(OCCOC)c(OCCOC)cc23)c1.Cl [Erlotinib hydrochloride] | 1.53
26 | CCc1cccc2c3c([nH]c12)C(CC)(CC(=O)O)OCC3 (stereo not given) [Etodolac] | 1
27 | CC[C@]1(O)C[C@H]2C[N@](CCc3c([nH]c4ccccc34)[C@@](C(=O)OC)(c3cc4c(cc3OC)N(C=O)[C@H]3[C@@](O)(C(=O)OC)[C@H](OC(C)=O)[C@]5(CC)C=CCN6CC[C@]43[C@@H]65)C2)C1.O=S(=O)(O)O [Vincristine sulfate] | 0.224
28 | Cl.OC(CCN1CCCC1)(c1ccccc1)C1CCCCC1 (stereo not given) [Procyclidine hydrochloride] | 1.48
29 | CC(=O)OCC(=O)[C@@]1(O)[C@H](C)C[C@H]2[C@@H]3CCC4=CC(=O)C=C[C@]4(C)[C@@]3(F)[C@@H](O)C[C@@]21C [Dexamethason acetate] | 1.76
30 | CC(=O)Nc1ccc(O)cc1 [Acetaminophen] | 1.19
31 | COc1cccc2c1C(=O)c1c(O)c3c(c(O)c1C2=O)C[C@@](O)(C(=O)CO)C[C@@H]3O[C@H]1C[C@H](N)[C@@H](O)[C@H](C)O1.Cl [Epirubicin hydrochloride] | 0
32 | CCc1nc(N)nc(N)c1-c1ccc(Cl)cc1 [Pyrimethamine] | 0.65
33 | Cc1cn(-c2cc(NC(=O)c3ccc(C)c(Nc4nccc(-c5cccnc5)n4)c3)cc(C(F)(F)F)c2)cn1 [Nilotinib] | 2.55
34 | O=NN(CCCl)C(=O)NC1CCCCC1 [Lomustine] | 2.59
35 | CC(C)NCC(O)COc1ccc(CC(N)=O)cc1 (stereo not given) [Atenolol] | 1.39
36 | CCCNS(=O)(=O)Nc1ncnc(OCCOc2ncc(Br)cn2)c1-c1ccc(Br)cc1 [Macitentan] | 1.16
37 | O=C1[N-]C(=O)C(c2ccccc2)(c2ccccc2)N1.[Na+] [Phenytoin sodium] | 0.855
38 | CCCCN1CCCCC1C(=O)Nc1c(C)cccc1C.Cl (stereo not given) [Bupivacaine hydrochloride] | 1.37
39 | NCCS(=O)(=O)O [Taurine] | 1.84
40 | CS(=O)(=O)O.Cc1ccc(NC(=O)c2ccc(CN3CCN(C)CC3)cc2)cc1Nc1nccc(-c2cccnc2)n1 [Imatinib Mesylate] | 0.751
